Source: PubChem BioAssay (Sanford-Burnham Center for Chemical Genomics)
Mac1 fbg inh: blocks human CD11b/CD18 adhesion to fibrinogen | AID 1497 | P05107+P11215 | 93,000 tested, 0.54% active | K562 CD11b/CD18 adhesion to fibrinogen, ATPlite luminescence; Mn2+ added to activate the integrin | inhibition, % at 10 µM;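 active = primary inhibition of 50% or more at 10 µM, then 40% or more on retest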
CYP2C19 act: increases human CYP2C19 enzyme activity. P33261. recombinant CYP2C19, luciferin-H EGE luminescence; stronger effect = higher value; 0 = fully inhibited enzyme, 1 = untreated enzyme. activation factor at 5 µM. 96,000 tested, under 10 active;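 active = activation factor of at least 2 at 5 µM in the primary screen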;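 note: 0 = wells with 2.5 mM tranylcypromine and 1 = vehicle-only wells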
CYP2C19 inh: inhibitors of human CYP2C19; P33261; CYP2C19 Supersomes, luciferin-H EGE luminescence, 30 min; inhibition, % at 5 µM; 96,000 tested, 21% active; AID 778;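 active = CYP2C19 inhibition above a set limit at 5 µM in the primary screen, cut at about 50% in these data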;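 note: plate controls were negative control wells for no effect and 2.5 mM tranylcypromine positive control for full effect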
Mac1 fbg enh: CD11b/CD18-fibrinogen binding enhancement | P05107+P11215 | K562 CD11b/CD18 adhesion to fibrinogen, ATPlite luminescence | activation, % at 10 µM | 93,000 tested, 0.07% active | AID 1499;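 active = 10 µM primary screen giving 50% or more activity, confirmed by 40% or more on retest at that dose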
CYP2C9 inhib: blocks human cytochrome P450 2C9. P11712. CYP2C9 Supersomes, luciferin-H conversion, luminescence. inhibition, % at 5 µM. 96,000 tested, 20% active. AID 777;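 active = blocking of liver enzyme CYP2C9 beyond about 50% at 5 µM, limit read from the data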
CYP2C9 act: activators of human CYP2C9; P11712; recombinant CYP2C9, luciferin-H conversion, luminescence; stronger effect = higher value; factor 1 = untreated enzyme, 0 = blocked; activation factor at 5 µM; 96,000 tested, 1.4% active; AID 1024;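 active = activation factor of 2 or more for CYP2C9 at a 5 µM dose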;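 note: 0 = sulfaphenazole-blocked wells and 1 = vehicle-only wells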
Starred values were filed as active, the others as inactive; · = not tested or not shown. Only some compounds are listed: those with a hit (about 28% of all), similar ones and a draw of the others.

SMILES	Mac1 fbg inh	CYP2C19 act	CYP2C19 inh	Mac1 fbg enh	CYP2C9 inhib	CYP2C9 act
COc1cccc(NC(=O)CN2CC(c3ccccc3)CC2=O)c1 (stereo unspecified)	0	0.4	61*	-3	0	1
FC(F)(F)c1ccccc1CN1CCN(Cc2ccccc2)CC1	2	0.3	69*	0	12	0.9
COP(=S)(OC)SCN1C(=O)c2ccccc2C1=O	29	0	98*	0	71*	0.3
Cc1cccc(-n2c(O)c(C=NCc3cccnc3)c(=O)[nH]c2=O)c1C	39	1	3	2	0	1
N=C(N)c1c(O)n(C2CCCCC2)c(=O)n(C2CCCCC2)c1=O	-33	1	1	3	21	0.8
CCC(=NCCO)c1c(O)n(C2CCCCC2)c(=O)[nH]c1=O	-3	0.4	61*	0	37	0.6
CCCCOC(=O)COc1cc(C)cc2oc(=O)c3c(c12)CCC3	-1	0.6	40	2	46	0.5
O=C(c1cccn2c(=O)c3cc(Cl)ccc3nc12)N1CCC2(CC1)OCCO2	20	0.9	12	2	28	0.7
O=c1[nH]c(=O)n(Cc2ccccc2)c(O)c1C=NCCN1CCNCC1	2	0.8	17	-1	23	0.8
O=C(Cc1ccccc1)N1CCN(Cc2c[nH]c3ccccc23)CC1	-6	0.4	62*	0	46	0.5
Clc1ccccc1CN1CCN(c2ccccc2Cl)CC1	5	0.6	44	-2	14	0.9
Cc1cc(OCc2nn[nH]n2)c2c3c(c(=O)oc2c1)CCCC3	0	1.2	-17	-1	72*	0.3
CC(=O)c1c(C)n(CCCOC(C)C)c2ccc(O)cc12	8	0.4	62*	0	55*	0.4
O=c1[nH]c(=O)n(Cc2ccc(F)cc2)c(O)c1C=NCCCn1ccnc1	-3	0.7	33	1	86*	0.1
O=C1CSC2(CN3CCC2CC3)N1 (stereo unspecified)	-24	1.1	-14	1	-13	1.1
COC(=O)C(O)(c1ccc(N(C)C(=O)COc2ccccc2)cc1)C(F)(F)F (stereo unspecified)	12	·	·	-4	·	·
COc1ccc(N=C(C)c2c(O)n(C)c(=O)n(C)c2=O)c(OC)c1	7	0.9	10	0	19	0.8
Cn1c2ccccc2c2c(C(=O)N3CCC4(CC3)OCCO4)cn(C3CCCC3)c(=O)c21	-46	0.7	28	-2	72*	0.3
